From PubChem BioAssay (NCI)
About 79,000 compounds went through this panel and 15% of them were active in at least one assay; those are over-represented in the sample as a whole. Rule as the data show it: active = growth inhibition above about 70%; inactive = the rest.

Columns and labels:
[1] = NCI Yeast Anticancer Drug Screen. Data for the rad50 strain (AID 155);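 also: 0% = growth of vehicle-only cultures of the same strain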; settings: S. cerevisiae rad50 strain growth inhibition; at 50.0 µM; active compounds read high
Summary of the method: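 Vehicle-treated cultures provide the reference for the growth inhibition reported for compound-exposed, repair-deficient yeast.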

[2] = NCI Yeast Anticancer Drug Screen. Data for the mec2-1 strain (AID 157); settings: S. cerevisiae mec2-1 strain, at 50.0 µM, active compounds read high
Summary of the method: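 mec2-1 yeast strain, carrying an alteration in DNA damage repair or cell cycle control, was exposed to compounds; growth inhibition was measured relative to vehicle-treated controls.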

[3] = NCI Yeast Anticancer Drug Screen. Data for the sgs1 mgt1 strain (AID 161);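 also: 0% = growth of cultures given vehicle only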; settings: S. cerevisiae sgs1 mgt1 strain, at 50.0 µM, active compounds read high
Summary of the method: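 Yeast cells carrying a defined DNA-repair defect were exposed to test compounds. Growth inhibition was measured relative to vehicle-treated controls.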

[4] = NCI Yeast Anticancer Drug Screen. Data for the cln2 rad14 strain (AID 165);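 also: 0% = growth equal to vehicle treated cultures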; settings: S. cerevisiae cln2 rad14 strain, at 50.0 µM, active compounds read high
Summary of the method: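 Yeast carrying cln2 and rad14 alterations (cell cycle control and DNA damage repair) were exposed to compounds. Growth inhibition was measured against vehicle-treated controls.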

[5] = NCI Yeast Anticancer Drug Screen. Data for the bub3 strain (AID 167); settings: S. cerevisiae bub3 mutant strain, at 50.0 µM, active compounds read high
Summary of the method: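 Mutant yeast screening strain plus compound; vehicle-treated cultures serve as the 0% inhibition reference.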

[6] = NCI Yeast Anticancer Drug Screen. Data for the mlh1 rad18 strain (AID 175); settings: S. cerevisiae mlh1 rad18 strain growth inhibition; at 50.0 µM; active compounds read high
Summary of the method: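 Growth inhibition of the yeast strain was measured after compound exposure and expressed relative to vehicle-treated controls. The strain carries defined defects in DNA damage repair.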

Measured: growth inhibition

CN1c2ccccc2C(=O)NC12CCN(CCCC(=O)c1ccc(F)cc1)CC2
inactive: [1] 6.6% | [2] 6.95% | [3] 46.8% | [4] 35.6% | [5] 21.9% | [6] 7%

CCn1c(=O)c2[nH]c(Cl)nc2n(CC(C)Cl)c1=O (stereo not given)
inactive: [1] 19.1% | [2] -5% | [3] 6.15% | [4] 17.8% | [5] 5.35% | [6] 19.1%

CC(C)CCN(CCCNc1c2c(nc3ccc(Cl)cc13)CCCC2)CCC(C)C
inactive: [1] -1.65% | [2] -9.4% | [3] -7.55% | [4] -34.4% | [5] -1.25% | [6] 4.95%

CC(=O)Nc1ccc(/C=C2/C(=O)ON=C2C)cc1
inactive: [1] 6.75% | [2] 6.6% | [3] 6% | [4] 11.8% | [5] 3.95% | [6] 13.4%

O=[N+]([O-])c1ccc(-c2cccc3ccccc23)c([N+](=O)[O-])c1
inactive: [1] 15.7% | [2] 34.9% | [3] 17.1% | [4] 15.9% | [5] 33.5% | [6] 21.1%

CC(O)C(C)[N+](=O)[O-] (stereo not given)
inactive: [1] 9.4% | [2] 0.5% | [3] -2.8% | [4] 11.6% | [5] 5.7% | [6] -1.05%

CC(=O)c1ccc(OC(=O)Nc2ccc(Cl)cc2)cc1
inactive: [1] 4.8% | [2] 10.1% | [3] 23.9% | [4] -2.3% | [5] 29.6% | [6] 12.9%

COc1cccc(NC(=O)CC(=O)N2N=C(C)C(N=Nc3ccc(S(=O)(=O)c4ccc(N=NC5C(=O)N(C(=O)CC(=O)Nc6cccc(OC)c6)N=C5C)cc4)cc3)C2=O)c1 (stereo not given)
inactive: [1] 27.4% | [2] 15.8% | [3] 8.9% | [4] -16.4% | [5] -2% | [6] 29.1%

Cn1cc2c(=O)n(OS(=O)(=O)c3ccccc3)c(=O)[nH]c2n1
inactive: [1] 12.8% | [2] -11.8% | [3] -4.55% | [4] -4.4% | [5] -5.2% | [6] 8.8%

CC[n+]1cc([N+](=O)[O-])ccc1Cl
inactive: [1] 17.5% | [2] 14.5% | [3] 13.6% | [4] 15.9% | [5] 12.4% | [6] 20.2%

CCOC(=O)c1cnc2ccc(OC)cc2c1
inactive: [1] 0.7% | [2] 0.7% | [3] -6.35% | [4] -76.6% | [5] 35.5% | [6] 18.3%

CCOc1ccccc1/C=C/C(=O)O
inactive: [1] 4.6% | [2] -9.7% | [3] -11.8% | [4] -19% | [5] -22.1% | [6] -21.4%

C[C@H]1C(=O)OCN1C(=O)OCc1ccccc1
inactive: [1] 0.05% | [2] 16.4% | [3] 12.3% | [4] -6% | [5] 12.6% | [6] -0.5%

O=C1OC2C(O)COC2(O)C1(O)Cc1c[nH]c2ccccc12 (stereo not given)
inactive: [1] 14.1% | [2] -6.4% | [3] -5.45% | [4] 0.5% | [5] 3.35% | [6] -11.2%

C[N+](C)(C)CCCOC1=Nc2ccccc2O/C1=C/c1ccccc1
inactive: [1] -52.2% | [2] 2.1% | [3] -6.3% | [4] -27.4% | [5] -4.1% | [6] 18.5%

COC1=C(OCc2ccccc2)C(=O)OC1C(O)CO (stereo not given)
inactive: [1] -3.1% | [2] 11.4% | [3] 0.5% | [4] -1.3% | [5] -7.55% | [6] -12%

C[N+](C)(C)C1C2(CCCCC2)NC(=O)C12CCCCC2 (stereo not given)
inactive: [1] 5.6% | [2] -0.75% | [3] -11.5% | [4] -3.1% | [5] -5.85% | [6] -2.9%

COc1cc2c(cc1OC)C1CC(O)(c3nccc4cc(OC)c(OC)cc34)CCN1CC2 (stereo not given)
inactive: [1] 21.1% | [2] -1.8% | [3] -3.9% | [4] 10.7% | [5] -1.3% | [6] -14.1%

O=C1CCC(C(Sc2ccccc2)(Sc2ccccc2)Sc2ccccc2)C1 (stereo not given)
inactive: [1] -5.05% | [2] -21.7% | [3] -22% | [4] -7.2% | [5] -1.55% | [6] -41.4%

CC1CCC2C(C(=O)O[C@H]3C4CCO[C@@H](OC5OC(CO)C(O)C(O)C5O)C4[C@@]4(CO)O[C@@H]34)=CO[C@@H](OC3OC(CO)C(O)C(O)C3O)C12 (stereo not given in full)
inactive: [1] 16.4% | [2] -9.6% | [3] 5.9% | [4] 22.2% | [5] 22.6% | [6] 19.6%
